Measured values as given in PubChem BioAssay.
Calls of active or inactive are those of the source.

Tests used:
[1] = optical density shifts of acrAB sulA E. coli – strain DRC41, OD650, 48 h, E. coli filamentation inducer project, primary screen (AID 1152); settings: higher = more signal, called active from +8 up or from −8 down;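 further: E. coli MC1000 strain DRC41 lacking acrAB efflux pump and sulA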
[2] = probe aLefty1 binding on compound microarray – biochemical, small-molecule microarray, 635/667 nm fluorescence, primary screen (AID 1153); settings: higher = more signal;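 further: score merges spot fluorescence with signal-to-noise ratio from the scanned slide images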
[3] = plasmodial surface anion channel blockers, osmotic lysis – cell-based, P. falciparum Indochina, OD700, 1 h, primary screen (AID 1154); settings: P. falciparum Indochina infected RBC osmotic lysis, higher = more signal, called active from +8 up or from −8 down
[4] = plasmodial surface anion channel blockers, osmotic lysis – cell-based, P. falciparum Indochina, OD700, 2 h, primary screen (AID 1155);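 further: lysis reports solute entry through the parasite surface anion channel PSAC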; settings: P. falciparum Indochina infected erythrocytes, higher = more signal, called active from +8 up or from −8 down
[5] = changes in parasitized red cell lysis, either direction – P. falciparum Indochina, OD700, 3 h, PSAC antagonist project, primary screen (AID 1156); settings: P. falciparum-infected erythrocytes, osmotic lysis, higher = more signal, called active from +8 up or from −8 down
[6] = plasmodial surface anion channel blockers, osmotic lysis – cell-based, P. falciparum Indochina, OD700, 18 h, primary screen (AID 1157); settings: P. falciparum Indochina infected erythrocytes, osmotic lysis OD700, 18 h; higher = more signal, called active from +8 up or from −8 down
[7] = S6 kinase pathway phospho-S6 level changes – cell-based, A549, cytoblot, luminescence, serum-stimulated, primary screen (AID 1158); settings: 5 h, higher = more signal;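 further: serum-stimulated A549 lung adenocarcinoma cells; signal is phosphorylated S6 detected by cytoblot immunostaining with HRP secondary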
[8] = biological target: NADPH oxidase 2 (Homo sapiens) (UniProt P04839); assay: compounds shifting NOX2 Amplex Red fluorescence – cell-based, HEK293-NOX2, PMA-stimulated, NOX inhibitor project, primary screen (AID 1159); settings: 45 min, higher = more signal, called active from +8 up or from −8 down; further: test concentration not given here
Chain of NADPH oxidase 2 (Homo sapiens) (P04839 whole entry, looked up): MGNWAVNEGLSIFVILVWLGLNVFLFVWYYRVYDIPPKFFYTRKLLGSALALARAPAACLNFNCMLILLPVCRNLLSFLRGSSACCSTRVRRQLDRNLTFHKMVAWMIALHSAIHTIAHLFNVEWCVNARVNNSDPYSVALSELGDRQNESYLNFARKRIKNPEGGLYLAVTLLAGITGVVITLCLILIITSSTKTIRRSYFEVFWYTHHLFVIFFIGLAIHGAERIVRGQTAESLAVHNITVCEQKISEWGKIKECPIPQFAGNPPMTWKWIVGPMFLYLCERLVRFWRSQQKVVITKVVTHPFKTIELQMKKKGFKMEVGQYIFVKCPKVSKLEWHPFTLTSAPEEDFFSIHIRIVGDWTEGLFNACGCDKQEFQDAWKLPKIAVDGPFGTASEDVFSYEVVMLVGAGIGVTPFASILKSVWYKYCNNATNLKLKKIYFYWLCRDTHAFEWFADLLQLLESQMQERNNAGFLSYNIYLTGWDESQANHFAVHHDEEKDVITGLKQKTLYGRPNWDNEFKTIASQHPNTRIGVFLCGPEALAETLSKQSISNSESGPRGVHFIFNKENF

[9] = biological target: NADPH oxidase 4 (Homo sapiens) (UniProt Q9NPH5); assay: compounds shifting NOX4 Amplex Red fluorescence – cell-based, HEK293-NOX4, tetracycline-induced, NOX inhibitor project, primary screen (AID 1160); settings: HEK293-NOX4, Amplex Red H2O2 fluorescence, 45 min; higher = more signal, called active from +8 up or from −8 down
Chain of NADPH oxidase 4 (Homo sapiens) (Q9NPH5 whole entry, looked up): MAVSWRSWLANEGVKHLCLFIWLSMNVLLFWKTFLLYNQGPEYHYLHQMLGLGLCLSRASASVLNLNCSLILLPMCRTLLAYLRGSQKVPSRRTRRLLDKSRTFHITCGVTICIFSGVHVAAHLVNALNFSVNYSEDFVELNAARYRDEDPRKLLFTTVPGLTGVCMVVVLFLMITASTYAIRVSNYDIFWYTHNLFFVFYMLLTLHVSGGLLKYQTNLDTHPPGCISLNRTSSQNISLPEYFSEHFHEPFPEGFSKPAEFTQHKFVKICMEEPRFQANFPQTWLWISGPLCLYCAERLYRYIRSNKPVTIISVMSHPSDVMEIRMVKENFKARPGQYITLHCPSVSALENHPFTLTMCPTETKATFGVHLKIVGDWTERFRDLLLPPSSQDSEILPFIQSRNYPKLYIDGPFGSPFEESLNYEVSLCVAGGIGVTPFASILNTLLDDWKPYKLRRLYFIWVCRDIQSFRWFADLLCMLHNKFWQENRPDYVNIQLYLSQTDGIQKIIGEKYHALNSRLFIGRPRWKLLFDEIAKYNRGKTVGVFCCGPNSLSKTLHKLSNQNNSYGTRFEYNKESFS

[10] = biological target: NADPH oxidase 5 (Homo sapiens) (UniProt Q96PH1); assay: compounds shifting NOX5 Amplex Red fluorescence – cell-based, HEK293-NOX5, NOX inhibitor project, primary screen (AID 1161); settings: HEK293-NOX5, ionomycin, 45 min, higher = more signal
Chain of NADPH oxidase 5 (Homo sapiens) (Q96PH1 whole entry, looked up): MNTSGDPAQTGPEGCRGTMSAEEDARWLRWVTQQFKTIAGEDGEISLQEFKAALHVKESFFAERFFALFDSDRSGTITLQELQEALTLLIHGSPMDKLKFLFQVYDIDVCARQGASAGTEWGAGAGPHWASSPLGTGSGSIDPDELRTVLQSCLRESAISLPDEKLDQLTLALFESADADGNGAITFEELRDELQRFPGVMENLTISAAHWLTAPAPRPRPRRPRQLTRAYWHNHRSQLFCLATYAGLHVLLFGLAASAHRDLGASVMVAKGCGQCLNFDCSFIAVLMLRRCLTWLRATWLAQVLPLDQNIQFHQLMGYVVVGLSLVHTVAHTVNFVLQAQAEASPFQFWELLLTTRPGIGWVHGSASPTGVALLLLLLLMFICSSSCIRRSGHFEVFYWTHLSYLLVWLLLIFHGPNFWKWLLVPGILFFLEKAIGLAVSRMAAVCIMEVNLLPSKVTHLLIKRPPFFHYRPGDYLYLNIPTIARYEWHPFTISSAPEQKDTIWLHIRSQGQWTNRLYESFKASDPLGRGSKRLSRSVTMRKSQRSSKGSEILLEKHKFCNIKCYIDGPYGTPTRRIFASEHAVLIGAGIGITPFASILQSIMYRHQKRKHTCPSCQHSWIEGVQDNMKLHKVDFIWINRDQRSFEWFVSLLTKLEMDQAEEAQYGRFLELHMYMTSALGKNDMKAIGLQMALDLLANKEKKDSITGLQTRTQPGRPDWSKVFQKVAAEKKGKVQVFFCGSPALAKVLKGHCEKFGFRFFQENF

SMILES | z-score [1] | composite z-score [2] | z-score [3] | z-score [4] | z-score [5] | z-score [6] | z-score [7] | z-score [8] | z-score [9] | z-score [10]
C[C@]1(C(=O)NC2CC2)c2ccccc2C(=O)N(Cc2cc(F)cc(C(F)(F)F)c2)[C@H]1c1ccc(CO)cc1 | 0.256 (inactive) | -0.351 | 3.02 (inactive) | 0.334 (inactive) | 0.678 (inactive) | 0.597 (inactive) | 0.0446 | -0.0377 (inactive) | -0.978 (inactive) | -1.46
COc1ccc(C(=O)Nc2cccc(CN3C(=O)[C@]4(O[C@H](CC(=O)N(CCO)Cc5ccccc5)[C@@H]([Si](C)(C)c5ccc(OC)cc5)[C@@H]4C)c4ccccc43)c2)cc1 | 0.556 (inactive) | 0.0892 | 4.41 (inactive) | 0.614 (inactive) | 0.0064 (inactive) | 0.795 (inactive) | 0.805 | 0.936 (inactive) | 0.871 (inactive) | 3.51
O=C(NCCN1CCOCC1)[C@@H]1c2ccccc2C(=O)N(CC23CC4CC(CC(C4)C2)C3)[C@H]1c1ccc(CO)cc1 | 0.0865 (inactive) | 0.409 | 2.89 (inactive) | 1.09 (inactive) | 1.29 (inactive) | 0.744 (inactive) | -0.407 | -0.0458 (inactive) | -1.7 (inactive) | -1.61
Cc1ccc(S[C@]2(C(=O)NC3CC3)CC(=O)N(C3Cc4ccccc4C3)[C@@H]2c2ccc(CO)cc2I)cc1 | 0.933 (inactive) | 0.227 | 5.18 (inactive) | 0.943 (inactive) | 0.202 (inactive) | 0.254 (inactive) | -0.256 | 1.94 (inactive) | -2.66 (inactive) | 1.41
CCCC1(C(=O)OC)C=C2C(=C(C(C)C)C(=O)C2C)CN1 (stereo not given) | -2.12 (inactive) | 0.062 | 2.85 (inactive) | 0.364 (inactive) | 0.454 (inactive) | 0.57 (inactive) | -0.598 | 0.216 (inactive) | -1.15 (inactive) | -3.15
COc1ccc(NN2C(C(O)c3ccc(F)cc3)C=CC3C(=O)N(C4CCCCC4)C(=O)C32)cc1 (stereo not given) | -1.24 (inactive) | 0.0561 | 5.76 (inactive) | 1.42 (inactive) | 0.37 (inactive) | 0.856 (inactive) | -0.54 | -1.73 (inactive) | -3.25 (inactive) | -1.23
COC(=O)[C@@]1(Cc2ccc(F)cc2)[C@H]2c3cc(C(=O)N4CCCC4)n(CCc4c[nH]c5cc(F)ccc45)c3C[C@H]2CN1C(=O)c1ccccc1 | -1.22 (inactive) | 0.429 | 1.76 (inactive) | 0.456 (inactive) | 1.86 (inactive) | 0.984 (inactive) | 0.593 | 0.361 (inactive) | 1.9 (inactive) | 2.01
COC(=O)C1(CC(C)C)C=C2C(=C(C)C(=O)C2C)CN1 (stereo not given) | -1.62 (inactive) | 1.59 | 0.71 (inactive) | -0.161 (inactive) | 0.396 (inactive) | 0.421 (inactive) | -0.164 | 0.425 (inactive) | -1.51 (inactive) | -2.83
Cc1c(NC(=O)/C(C#N)=C/C=C/c2ccc([N+](=O)[O-])cc2)c(=O)n(-c2ccccc2)n1C | 0.0351 (inactive) | 0.277 | 2.74 (inactive) | 0.636 (inactive) | 0.206 (inactive) | 0.598 (inactive) | -0.279 | -0.696 (inactive) | 0.0994 (inactive) | 0.714
C=CCNC(=O)[C@@H]1[C@H]2C(=O)O[C@H](c3ccccc3)[C@H](c3ccccc3)N2[C@H](c2ccc(OCCO)cc2)[C@@]12C(=O)Nc1ccc(C#CC3=CCCCC3)cc12 | -0.874 (inactive) | -0.21 | 2.81 (inactive) | 1.98 (inactive) | -0.306 (inactive) | 1.87 (inactive) | -0.474 | 1.38 (inactive) | -0.894 (inactive) | 1.56
CC(C)C[C@@H]1NC(=O)[C@H]2C[C@@H](C(=O)O)[C@@H](c3cccc(OCCO)c3)N2C1=O | 0.441 (inactive) | 0.0794 | 6.12 (inactive) | 1.34 (inactive) | -2.36 (inactive) | 0.595 (inactive) | 0.793 | -0.911 (inactive) | -0.69 (inactive) | -0.0644
COc1ccc([Si](C)(C)[C@H]2[C@H](CC(=O)N(CCO)Cc3ccccc3)O[C@@]3(C(=O)N(c4ccccc4)c4ccccc43)[C@@H]2C)cc1 | -0.79 (inactive) | -0.0603 | 26.5 (active) | 12.9 (active) | 0.495 (inactive) | 2.04 (inactive) | 0.297 | -0.0743 (inactive) | 0.689 (inactive) | -1.65
C=CC[C@]1(C(N)=O)N=C(c2ccc(OCCCO)cc2)O[C@H]1c1ccccc1N=[N+]=[N-] | 2.21 (inactive) | 0.408 | 33.4 (active) | 30.8 (active) | 2.17 (inactive) | 9.7 (active) | -0.0547 | -1.77 (inactive) | 0.627 (inactive) | 0.189
C=CCOC(=O)[C@H]1[C@@H]2C(=O)O[C@@H](c3ccccc3)[C@@H](c3ccccc3)N2[C@@H](c2ccc(OCCOC(=O)[C@H]3C[C@H]4C(=O)NCC(=O)N4[C@H]3c3cccc(OCCO)c3)cc2)[C@]12C(=O)Nc1ccc(I)cc12 | 0.0133 (inactive) | 1.31 | 5.17 (inactive) | 2.48 (inactive) | 0.939 (inactive) | 1.58 (inactive) | 0.58 | 1.71 (inactive) | 0.956 (inactive) | 1.4
C=CCOC(=O)[C@H]1[C@@H]2C(=O)O[C@@H](c3ccccc3)[C@@H](c3ccccc3)N2[C@@H](c2ccc(OCCOC(=O)[C@H]3C[C@H]4C(=O)NCC(=O)N4[C@H]3c3ccc(O)cc3)cc2)[C@]12C(=O)Nc1ccccc12 | 0.141 (inactive) | 1.09 | 2.42 (inactive) | 1.3 (inactive) | 2.3 (inactive) | 0.987 (inactive) | -0.295 | 2.06 (inactive) | -0.365 (inactive) | 0.00131
CO[C@H]1O[C@H](CO)[C@@H](OC(=O)Nc2cccc(F)c2)[C@H](OC(=O)Nc2ccc3c(c2)OCO3)[C@@H]1OC(=O)Nc1ccc2c(c1)OCO2 | -0.727 (inactive) | 0.37 | 12 (active) | 2.05 (inactive) | 1.16 (inactive) | 1.18 (inactive) | 0.296 | -3.87 (inactive) | -1.07 (inactive) | -1.81
Cc1ccc(S(=O)(=O)N2[C@@H](c3ccccc3)C(C(=O)O)=C[C@H]2C(C)(C)C)cc1 | -0.576 (inactive) | -0.0318 | 0.386 (inactive) | 0.0156 (inactive) | 0.136 (inactive) | 0.61 (inactive) | -0.222 | 0.384 (inactive) | -0.539 (inactive) | -0.36
CCOC(=O)C=C1C[C@@H](c2cccc([N+](=O)[O-])c2)O[C@@H](c2cccc([N+](=O)[O-])c2)O1 | -0.546 (inactive) | 1.21 | 1.65 (inactive) | 1.11 (inactive) | -0.481 (inactive) | 0.66 (inactive) | -0.125 | 0.325 (inactive) | 0.481 (inactive) | 1.28
COCCOC(=O)N1C(=O)[C@@]2(c3cc(C#CC4=CCCCC4)ccc31)[C@H](C(=O)N1CCCCCCC1)[C@H]1C(=O)O[C@H](c3ccccc3)[C@H](c3ccccc3)N1[C@@H]2c1ccccc1OCCO | 0.857 (inactive) | 1.11 | 0.951 (inactive) | 1.01 (inactive) | -0.249 (inactive) | 0.413 (inactive) | 0.526 | -0.129 (inactive) | 0.322 (inactive) | 0.0795
[N-]=[N+]=NCc1ccccc1[C@H]1OC(c2ccc(OCCCO)cc2)=N[C@@]1(CCS(=O)(=O)c1ccccc1)C(=O)NCCN1CCOCC1 | -0.265 (inactive) | 0.877 | 27.1 (active) | 13.2 (active) | 1.38 (inactive) | 1.99 (inactive) | -0.124 | 0.636 (inactive) | 1.33 (inactive) | 1.65
CO[C@H]1O[C@H](CO)[C@@H](OC(=O)Nc2cccc(F)c2)[C@H](OC(=O)c2cc3ccccc3[nH]2)[C@H]1OC(=O)c1cc2ccccc2[nH]1 | 0.378 (inactive) | -0.0412 | 0.694 (inactive) | -1.02 (inactive) | -0.0952 (inactive) | -0.908 (inactive) | 2.06 | -2.38 (inactive) | -0.453 (inactive) | -3.81
O=C1C2C=CC(C(O)C(c3ccccc3)c3ccccc3)N(Nc3ccccc3F)C2C(=O)N1c1ccccc1 (stereo not given) | -1.6 (inactive) | 0.235 | 2.23 (inactive) | 1.25 (inactive) | 0.663 (inactive) | 0.852 (inactive) | -0.799 | -1.34 (inactive) | -2.28 (inactive) | -1.87
O=C1C2C=CC(C(O)c3ccccn3)N(Nc3ccc([N+](=O)[O-])cc3)C2C(=O)N1c1ccccc1 (stereo not given) | -1.5 (inactive) | 0.0768 | 4.59 (inactive) | 1.04 (inactive) | 0.809 (inactive) | 0.509 (inactive) | -0.967 | -0.261 (inactive) | -1.7 (inactive) | -1.62
COc1ccc(CCNC(=O)[C@@H]2c3ccccc3C(=O)N(Cc3cc(F)cc(C(F)(F)F)c3)[C@H]2c2ccc(CO)cc2)cc1 | 0.799 (inactive) | 0.659 | 3.5 (inactive) | 0.69 (inactive) | 0.563 (inactive) | 0.0614 (inactive) | -0.155 | -2.4 (inactive) | -0.0983 (inactive) | -2.21
COCCOC(=O)N1C(=O)[C@@]2(c3cc(C#CCNC(N)=O)ccc31)[C@H](C(N)=O)[C@H]1C(=O)O[C@H](c3ccccc3)[C@H](c3ccccc3)N1[C@@H]2c1ccc(O)cc1 | 0.989 (inactive) | 0.316 | 1.65 (inactive) | -0.132 (inactive) | -1.12 (inactive) | 0.141 (inactive) | 0.189 | 0.161 (inactive) | -0.181 (inactive) | 0.00933
